From PubChem
D3 antag: blocks the human D3 dopamine receptor; P35462; D3R cells, DiscoveRx beta-arrestin luminescence, antagonist mode; active compounds read low; max response, negative = inhibition, %; actives 2.5% (n = 360,000); in the data active = max response below about -50%; inconclusive = no clear call, values can overlap the other calls; note: % is set by controls: 0 for no effect and ±100 for the full control effect
Target sequence (P35462 whole entry, looked up): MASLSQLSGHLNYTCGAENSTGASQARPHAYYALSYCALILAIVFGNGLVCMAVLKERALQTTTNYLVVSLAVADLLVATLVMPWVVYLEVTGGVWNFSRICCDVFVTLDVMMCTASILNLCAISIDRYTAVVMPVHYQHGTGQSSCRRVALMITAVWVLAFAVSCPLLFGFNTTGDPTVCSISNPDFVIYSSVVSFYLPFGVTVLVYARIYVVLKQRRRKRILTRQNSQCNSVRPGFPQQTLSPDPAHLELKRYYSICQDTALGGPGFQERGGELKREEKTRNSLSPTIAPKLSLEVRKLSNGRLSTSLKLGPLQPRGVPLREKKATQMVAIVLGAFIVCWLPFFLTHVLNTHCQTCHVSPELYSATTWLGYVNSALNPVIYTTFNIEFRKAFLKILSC
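Cells plated overnight at 1500 cells/well, then exposed to library compounds with dopamine controls for 90 minutes at 37 degrees C. DiscoveRx reagent added for 30–60 minutes at room temperature; luminescence read, quantitative HTS format.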
a7 integrin act: integrin-mediated muscular dystrophy alleviation activation. alpha7betagal myoblasts, beta-gal FDG fluorescence, 48 h. actives 0.064% (n = 350,000). AID 624291. Potency, µM (doses to about 38.3 µM), for inactives: top-dose activation, hits mostly activators; active = well fitted activation curve with a large enough effect; inconclusive = small, poorly fitted or top-dose-only effect; inactive = no such curve, though single readings can be large or run the other way;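 note: potency is the fitted concentration of half-maximal effect; 100% = response of the positive control SU9516; nearly all actives have a fitted effect of over 60% in size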
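alpha7betagal+/- myoblasts (passage 13, 250/well) treated 48 h at 37C with compounds at 1:260 dilution of DMSO stock. Lysed, then beta-galactosidase activity read as FDG fluorescence (ex 480/em 540) after 30 min, with pre-read for autofluorescence.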
DRD3 agonist: D3 dopamine receptor (human) agonism | P35462 | D3R DiscoveRx beta-arrestin cells, luminescence, 90 min | max activation, % | actives 0.58% (n = 410,000) | AID 652048; in the data active = max activation above about 30%; note: 0% is about no effect
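Agonist-mode cell screen: cells plated at 1500/well and incubated overnight at 37 °C, then exposed to library compounds for 90 min at 37 °C. Detection reagent was added for 30–60 min at room temperature, and luminescence was read.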
* = called active by the depositor; ? = inconclusive; · = no result given; [ ] = dose if it differs, or a comment. In the library only some 2.9% were active in any assay of this set; here they are far more common.

SMILES | D3 antag | a7 integrin act | DRD3 agonist
Nc1nnc(SCC(=O)NC2CCCC2)s1 | 6 | -14% | -6
COc1ccc(C(=O)NCCN2CCN(C(=O)c3ccc(OC)c(OC)c3)CC2)cc1OC | 2 | 22% | 11
COc1ccc(NC(=O)N(C2CCCCC2)C2CCN(C(C)C)CC2)c(OC)c1 | 20 | 0% | 13
Cc1ccc(NC(=O)c2nc[nH]c2C(=O)NCCCCCCNC(=O)c2[nH]cnc2C(=O)Nc2ccc(C)cc2)cc1 | -3 | 9% | 1
C[C@@H]1ON(C)[C@H]2C[C@H]3c4[nH]c5ccccc5c4CCN3C[C@@H]12 | 16 | -8% | 3
CC1CCN(c2ccc3c(c2)S(=O)(=O)c2cccc(C(=O)NCc4ccc(F)cc4)c2C3=O)CC1 | 82 | 6% | 15
COc1c(Br)cc(Br)cc1/C=N/NC(=O)c1cccnc1 | -96* | -10% | -29
CCN(CC)C(=O)Cn1cc(S(=O)(=O)CC(=O)Nc2cc(C)on2)c2ccccc21 | -51* | -3% | -6
O=C(CN1CCCC1)N1c2ccccc2Sc2ccc(Cl)cc21 | -11 | 14% | 1
Cc1c(C(=O)N(C)C2CC(C)(C)NC(C)(C)C2)oc2c(F)cccc12 | 0 | 0% | 13
CCN1CCN(C(=O)c2ccc3c(c2)N(Cc2ccc(Cl)cc2)C(=O)c2ccccc2S3=O)CC1 (stereo not given) | · | · | -20
O=C(NC1CCCCC1)c1sc(=S)n2c1[nH]c(=O)c1ccccc12 | ? | -18% | 7
S=C1NC[C@H](Cc2ccccc2)N1CC1CCN(CCCCc2ccccc2)CC1 | -93* | 0% | -41
SC(COCc1ccccc1)CN1CCN(Cc2ccc3c(c2)OCO3)CC1 (stereo not given) | -55* | -15% | -16
CN1CCC(CN2c3ccccc3Sc3ccccc32)C1 (stereo not given) | · | · | -22
O=c1oc(-c2ccccc2F)nc2c1cnn2-c1ccccc1 | -65* | 2% | -23
CCc1nc2ccccc2c(C(=O)OCC(=O)Nc2cccc(S(=O)(=O)N3CCOCC3)c2)c1C | 105 | -14%[7.66 µM] | 33*
COc1ccc(Br)cc1C=NNS(=O)(=O)c1ccc(C)cc1 | ? | -50% | -7
c1ccc(Cc2noc(CN3CCN(CCOc4ccccc4)CC3)n2)cc1 | -53* | 34% | 16
CCCCn1nnnc1C(c1ccccc1)N1CCN(C)CC1 (stereo not given) | 22 | · | 0
Cc1ccc(C(=O)OCCN2CCN(c3ncc(C(F)(F)F)cc3Cl)CC2)cc1 | -83* | -5% | -16
COc1cccc(/C=N/Nc2ncnc3scc(-c4ccccc4)c23)c1O | 46 | -16% | 38*
CCn1c(=S)sc2c(=O)n(CC(=O)Nc3ccccc3C(F)(F)F)c(C)nc21 | -7 | ? | 32*
CCn1c(SCc2nc3ccccc3c(=O)[nH]2)nnc1-c1ccncc1 | -20 | 4% | 3
O=C(CCSCc1ccccc1Cl)N1CCN(c2ccc(F)cc2)CC1 | · | · | 2
SMILES | D3 antag | a7 integrin act | DRD3 agonist
COc1ccc(F)cc1-c1cc(C(=O)NCc2cccc(C(F)(F)F)c2)[nH]n1 | -24 | · | -5
Cc1ccc(S(=O)(=O)NCCC2=CCCCC2)cc1 | -2 | 1% | -3
O=C(O)c1cccc2c3c([nH]c12)CCCC3 | 5 | ? | 5
COc1ccc(CN2CCNC(=O)C2CC(=O)N(C)CCC2CCOCC2)cc1OC (stereo not given) | 7 | -38% | 1
COCCNC(=O)c1onc(CSc2ccc(F)c(F)c2)c1C(=O)O | 3 | -7% | 19
Cc1ccc(C)c(NC(=O)c2cnn(-c3ccccc3)c2C)c1 | -8 | ? | -4
COc1ccc(Cl)cc1C(=O)NC(=S)Nc1nc(C)cc(C)n1 | 1 | ? | -9
O=C(NCCc1ccccc1)C1CCN(S(=O)(=O)c2cccc3nonc23)CC1 | 32 | 1% | -2
O=C(CN1C(=O)C2C3C=CC(C3)C2C1=O)Nc1nncs1 (stereo not given) | -26 | -21% | 2
Cn1cc(C(=O)c2ccccc2)cc1-c1nc2ccccc2n1C | 24 | -10% | 1
CCc1ccc(S(=O)(=O)Nc2ccc(N3CCN(C)CC3)cc2)cc1 | -82* | -2% | -9
CC1CCCN(CCCCOc2cccc(Br)c2)C1 (stereo not given) | -83* | -27% | -9
CC(=O)Nc1ccc(NC(=O)c2cc(-c3ccc(F)cc3C)n[nH]2)cc1 | ? | · | -7
CC(C)(C)CNC(=O)c1cccc2c1C(=O)c1ccc(N3CCCC3)cc1S2(=O)=O | 70 | -4% | 23
COc1ccc2c(c1)CCC1C2=NN(/C(C)=C/C(C)=O)C1c1cccc(F)c1 (stereo not given) | -58* | -30% | 2
CC(=O)C(Cc1ccccc1)NC(=O)CN(C)Cc1ccccc1Cl (stereo not given) | 2 | -36% | 3
C=CCc1ccc(OCCCNCc2ccccc2)c(OC)c1 | -79* | -59% | -21
Cc1ccc2c(c1)-c1c(cnn1CC(=O)O)CO2 | 27 | -15% | -4
OCC[C@@H]1C[C@H](O)[C@@H](O)[C@]2(OCCc3ccccc32)O1 | 25 | 31% | 14
O=C(Oc1ccc(Cl)cc1)c1ccc(COC(=O)c2cnccn2)cc1 | 7 | 18% | 1
CCN(c1ccccc1)S(=O)(=O)c1ccc(Cl)c(NC(=O)CSc2ncn[nH]2)c1 | -22 | 4% | -5
CCOC(=O)c1ccc(NC(=O)c2nc[nH]c2C(=O)NCCCCCNC(=O)OC(C)(C)C)cc1 | 116 | -4% | 52*
COc1cccc(CN2CCN(C3CCN(c4cccc(C)c4C)CC3)CC2CCO)c1 (stereo not given) | -4 | -52% | 29
CCCN1C(=O)C(=O)c2cc(C)ccc21 | -11 | -28% | -31
N#CC(C#N)=C1NC2(CCCCC2)Cc2ccccc21 | -1 | ? | -1
SMILES | D3 antag | a7 integrin act | DRD3 agonist
COC(=O)c1cc(S(=O)(=O)NCC2CCN(Cc3cccc(F)c3)CC2)cn1C | ? | 16% | -13
O=C1C2CCCCN2C(=O)N1CCCCN1CCN(c2ccc(F)cc2)CC1 (stereo not given) | -92* | 48% | -12
CC(CCc1ccccc1)NC(=O)Cn1ncc2c3ccccc3n(Cc3cccc(Cl)c3)c2c1=O (stereo not given) | · | · | 4
Cc1cc(Cl)c(OCCCNC2CCCC2)c(Br)c1 | ? | -55% | -22
CCOC(=O)c1c(NC(=O)COc2ccc(C)cc2C(C)(C)C)sc2c1CCC(C)C2 (stereo not given) | · | · | 1
O=C1Oc2ccccc2C(=O)/C1=C/N1CCN(c2ccccc2F)CC1 | -59* | ? | -27
CCOc1ccc2c(c1)C(N(CCN1CCOCC1)C(=O)Nc1ccc(OC)cc1OC)CC(C)(C)O2 (stereo not given) | 21 | ? | -14
CCOc1ccccc1N1CCN(CC(=O)Nc2cc(C)on2)CC1 | 5 | 0% | -3
O=C(Nc1ccccc1)c1nc[nH]c1C(=O)NCCCCNC(=O)c1[nH]cnc1C(=O)Nc1ccccc1 | 29 | -5% | 25
COc1cccc(C(C(=O)NC(C)(C)C)N(C(=O)CCC(=O)Nc2cc(C)on2)C2CC2)c1OC (stereo not given) | 2 | 16% | -3
O=C(c1ccc(F)cc1)N1C2CCC1CC(O)(c1ccc(F)cc1)C2 (stereo not given) | -54* | 12% | -10
CCOC(=O)Cn1c(=O)oc2cc(S(=O)(=O)N3CCN(c4ccc(C(C)=O)cc4)CC3)ccc21 | · | · | -3
Cc1cn2c(N)c(/C=C3\C=Nc4ccccc43)c(=O)nc2s1 | -25 | 29% | -4
O=C(O)c1ccc(S(=O)(=O)c2ccc3c(c2)C(=O)N(NC(=O)c2ccncc2)C3=O)cc1 | -56* | 7% | -3
